Results on 34 compounds are retold here after PubChem BioAssay (EPA / NIEHS).

Inconclusive results are not listed. Active and inactive are the calls of the source. Rule for the calls, unless noted: active = hit-call score of the fitted dose curve at least 0.9, where 1 is the maximum; inconclusive = response in the unintended direction; inactive = score below 0.9.

In test [1] the target is Oxysterols receptor LXR-alpha (Homo sapiens) (UniProt Q13133). Put plainly: ATG_LXRa_TRANS: Attagene TRANS-FACTORIAL HepG2 Assay for human Liver X Receptor alpha (LXRa) (AID 2282980). As to conditions: HepG2 Attagene TRANS reporter, LXRa transactivation. The procedure, abridged:
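Transient HepG2 transfectants, 24 h dosing, RT-PCR/CE mRNA reporter quantitation; gain-of-signal vs DMSO.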

In test [2] the target is Hepatocyte nuclear factor 4-alpha (Homo sapiens) (UniProt P41235). Put plainly: ATG_HNF4a_TRANS: Attagene TRANS-FACTORIAL HepG2 Assay for human Hepatocyte Nuclear Factor 4 alpha (HNF4a) (AID 2282982). As to conditions: HepG2 HNF4a transactivation reporter, mRNA readout. The method in brief:
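Transfected HepG2 reporter cells are dosed for 24 h; reporter RNA is reverse-transcribed, amplified, fluorescently labelled and HpaI-digested before CE sizing. Positive-direction fit against DMSO.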

Test [3] in a line: ATG_M_32_TRANS: Attagene TRANS-FACTORIAL HepG2 Assay for M32 Transcription Factor (Internal Marker) (AID 2282984).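 Note: transcript level of a background control reporter unit measured by RT-PCR and capillary electrophoresis.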 As to conditions: HepG2 Attagene TRANS M32 internal marker reporter. The procedure, abridged:
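Using transiently transfected HepG2 cells exposed to test chemicals for 24 h, reporter transcripts are converted to labelled cDNA fragments and quantified by capillary electrophoresis. DMSO defines the activity baseline.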

For test [4], the target named is Nuclear receptor subfamily 4 group A member 2 (Homo sapiens) (UniProt P43354). Put plainly: ATG_NURR1_TRANS: Attagene TRANS-FACTORIAL HepG2 Assay for human Nuclear Receptor Related Protein 1 (NURR1) (AID 2282985). As to conditions: HepG2 Attagene TRANS reporter, mRNA readout. The procedure, abridged:
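Cells: HepG2, transiently transfected. Exposure: 24 h. Detection: fluorescence of labelled RT-PCR products separated by capillary electrophoresis; upward fit versus DMSO.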

The target in test [5] is Transcriptional activator Myb (Homo sapiens) (UniProt P10242). In words: ATG_Myb_CIS: Attagene CIS-FACTORIAL HepG2 Assay for human Myeloblastosis (Myb) Proto-Oncogene Transcription Factor (AID 2282986; active = hit-call score of the fitted dose curve at least 0.9, where 1 is the maximum; inactive = score below 0.9). As to conditions: HepG2 Attagene CIS-FACTORIAL Myb reporter transcription; actives raise or lower the signal. The method in brief:
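HepG2, transient MRTU transfection (cis-element promoters, endogenous TF activity), 24 h compound exposure. Readout: reporter mRNA via RT-PCR, 6-FAM labeling, HpaI digest, capillary electrophoresis. Gain/loss fit vs DMSO.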

In test [6] the target is Oxysterols receptor LXR-beta (Homo sapiens) (UniProt P55055). In words: ATG_LXRb_TRANS: Attagene TRANS-FACTORIAL HepG2 Assay for human Liver X Receptor beta (LXRb) (AID 2282981). As to conditions: HepG2 Attagene TRANS GAL4-LXRb reporter, mRNA. The procedure, abridged:
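Cells: HepG2, transiently transfected with GAL4-UAS reporter units plus LXRb-Gal4 fusion. Treatment: 24 h. Detection: reporter mRNA by RT-PCR, 6-FAM labelling, HpaI digestion, capillary electrophoresis.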

Test [7] in a line: ATG_M_06_TRANS: Attagene TRANS-FACTORIAL HepG2 Assay for M06 Transcription Factor (Internal Marker) (AID 2282983).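 Note: reporter transcript level by RT-PCR then capillary electrophoresis fluorescence.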 As to conditions: HepG2 Attagene TRANS M06 internal marker reporter. The method in brief: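 Measured by capillary electrophoresis of fluorescently labelled RT-PCR products, this endpoint reflects reporter mRNA in HepG2 cells harbouring exogenous NR-GAL4 reporter constructs after 24 h exposure, with DMSO as baseline.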

The target in test [8] is Nuclear respiratory factor 1 (Homo sapiens) (UniProt Q16656). In words: ATG_NRF1_CIS: Attagene CIS-FACTORIAL HepG2 Assay for human Nuclear Respiratory Factor 1 (NRF1) Orphan Gene (AID 2282987; active = hit-call score of the fitted dose curve at least 0.9, where 1 is the maximum; inactive = score below 0.9). As to conditions: HepG2 NRF1 cis-element reporter, Attagene multiplex; actives raise or lower the signal. The procedure, abridged:
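Endogenous NRF1-driven reporter transcription measured in transiently transfected human HepG2 liver cells. Readout: reporter mRNA by RT-PCR and capillary electrophoresis with fluorescence detection, 24 h post-dosing. Gain or loss of signal fitted relative to DMSO baseline.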

Sequence of Oxysterols receptor LXR-beta (Homo sapiens) (P55055 whole entry, looked up, the tested form may be a part): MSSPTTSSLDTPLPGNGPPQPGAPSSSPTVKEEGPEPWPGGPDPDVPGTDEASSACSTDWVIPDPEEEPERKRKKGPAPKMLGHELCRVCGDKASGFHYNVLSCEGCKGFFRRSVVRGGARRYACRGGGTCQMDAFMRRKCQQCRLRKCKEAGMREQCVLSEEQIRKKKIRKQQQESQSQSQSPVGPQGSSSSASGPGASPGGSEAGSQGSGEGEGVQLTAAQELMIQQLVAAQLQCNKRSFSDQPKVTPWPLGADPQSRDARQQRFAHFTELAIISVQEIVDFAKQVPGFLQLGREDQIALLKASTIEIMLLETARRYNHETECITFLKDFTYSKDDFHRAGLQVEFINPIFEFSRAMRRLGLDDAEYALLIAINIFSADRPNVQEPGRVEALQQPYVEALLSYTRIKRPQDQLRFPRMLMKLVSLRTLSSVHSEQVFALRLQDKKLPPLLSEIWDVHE
Sequence of Hepatocyte nuclear factor 4-alpha (Homo sapiens) (P41235 whole entry, looked up): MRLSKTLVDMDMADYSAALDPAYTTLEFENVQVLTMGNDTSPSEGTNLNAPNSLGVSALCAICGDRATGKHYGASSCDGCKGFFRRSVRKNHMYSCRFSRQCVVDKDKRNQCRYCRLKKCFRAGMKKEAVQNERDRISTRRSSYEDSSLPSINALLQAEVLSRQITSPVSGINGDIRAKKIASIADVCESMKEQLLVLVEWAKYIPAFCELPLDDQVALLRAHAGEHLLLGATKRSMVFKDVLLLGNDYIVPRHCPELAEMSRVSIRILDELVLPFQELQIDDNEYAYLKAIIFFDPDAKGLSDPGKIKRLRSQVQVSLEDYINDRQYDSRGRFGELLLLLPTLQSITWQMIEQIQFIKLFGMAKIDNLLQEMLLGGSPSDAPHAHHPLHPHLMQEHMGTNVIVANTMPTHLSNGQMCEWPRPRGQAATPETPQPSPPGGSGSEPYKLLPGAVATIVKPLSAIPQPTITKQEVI
Sequence of Transcriptional activator Myb (Homo sapiens) (P10242 whole entry, looked up): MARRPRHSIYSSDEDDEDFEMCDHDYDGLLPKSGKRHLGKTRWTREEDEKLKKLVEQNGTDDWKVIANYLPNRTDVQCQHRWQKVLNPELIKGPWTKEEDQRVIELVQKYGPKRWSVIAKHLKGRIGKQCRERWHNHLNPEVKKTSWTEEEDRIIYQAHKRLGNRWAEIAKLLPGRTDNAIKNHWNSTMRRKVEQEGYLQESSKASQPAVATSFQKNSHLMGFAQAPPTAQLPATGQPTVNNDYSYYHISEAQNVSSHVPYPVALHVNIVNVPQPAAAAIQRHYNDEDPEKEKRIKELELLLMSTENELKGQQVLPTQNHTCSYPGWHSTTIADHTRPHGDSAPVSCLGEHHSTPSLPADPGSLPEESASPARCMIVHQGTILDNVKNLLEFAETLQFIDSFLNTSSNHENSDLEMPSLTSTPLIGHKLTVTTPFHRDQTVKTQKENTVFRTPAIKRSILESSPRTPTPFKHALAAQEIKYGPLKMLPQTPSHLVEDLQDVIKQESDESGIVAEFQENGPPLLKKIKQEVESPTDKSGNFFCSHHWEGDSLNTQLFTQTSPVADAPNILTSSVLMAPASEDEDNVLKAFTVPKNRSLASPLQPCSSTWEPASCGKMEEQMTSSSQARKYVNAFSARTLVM
Sequence of Oxysterols receptor LXR-alpha (Homo sapiens) (Q13133 whole entry, looked up): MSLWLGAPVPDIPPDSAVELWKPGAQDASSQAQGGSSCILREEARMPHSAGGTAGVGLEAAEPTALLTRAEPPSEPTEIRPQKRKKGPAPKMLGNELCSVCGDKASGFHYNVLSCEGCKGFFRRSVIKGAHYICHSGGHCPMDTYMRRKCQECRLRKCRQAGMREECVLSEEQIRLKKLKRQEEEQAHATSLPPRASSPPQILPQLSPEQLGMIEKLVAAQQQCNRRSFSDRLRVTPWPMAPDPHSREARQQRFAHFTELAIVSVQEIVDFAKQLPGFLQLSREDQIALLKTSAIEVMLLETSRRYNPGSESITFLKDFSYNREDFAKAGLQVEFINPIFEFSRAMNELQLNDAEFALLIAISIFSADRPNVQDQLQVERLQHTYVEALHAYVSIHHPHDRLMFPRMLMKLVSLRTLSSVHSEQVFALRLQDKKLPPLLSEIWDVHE
Sequence of Nuclear respiratory factor 1 (Homo sapiens) (Q16656 whole entry, looked up): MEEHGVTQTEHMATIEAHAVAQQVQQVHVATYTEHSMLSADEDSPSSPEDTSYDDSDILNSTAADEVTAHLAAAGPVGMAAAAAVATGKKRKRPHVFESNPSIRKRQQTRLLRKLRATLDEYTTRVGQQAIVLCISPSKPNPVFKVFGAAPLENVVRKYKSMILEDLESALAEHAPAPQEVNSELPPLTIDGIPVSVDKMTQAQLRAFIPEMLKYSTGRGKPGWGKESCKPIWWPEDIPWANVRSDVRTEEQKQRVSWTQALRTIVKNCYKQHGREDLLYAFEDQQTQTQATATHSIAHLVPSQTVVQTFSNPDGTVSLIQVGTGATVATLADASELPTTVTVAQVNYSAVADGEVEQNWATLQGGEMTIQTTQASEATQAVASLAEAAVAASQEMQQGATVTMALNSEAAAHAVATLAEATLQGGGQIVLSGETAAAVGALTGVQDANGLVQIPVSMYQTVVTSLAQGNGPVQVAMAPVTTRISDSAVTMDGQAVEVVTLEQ
Sequence of Nuclear receptor subfamily 4 group A member 2 (Homo sapiens) (P43354 whole entry, looked up): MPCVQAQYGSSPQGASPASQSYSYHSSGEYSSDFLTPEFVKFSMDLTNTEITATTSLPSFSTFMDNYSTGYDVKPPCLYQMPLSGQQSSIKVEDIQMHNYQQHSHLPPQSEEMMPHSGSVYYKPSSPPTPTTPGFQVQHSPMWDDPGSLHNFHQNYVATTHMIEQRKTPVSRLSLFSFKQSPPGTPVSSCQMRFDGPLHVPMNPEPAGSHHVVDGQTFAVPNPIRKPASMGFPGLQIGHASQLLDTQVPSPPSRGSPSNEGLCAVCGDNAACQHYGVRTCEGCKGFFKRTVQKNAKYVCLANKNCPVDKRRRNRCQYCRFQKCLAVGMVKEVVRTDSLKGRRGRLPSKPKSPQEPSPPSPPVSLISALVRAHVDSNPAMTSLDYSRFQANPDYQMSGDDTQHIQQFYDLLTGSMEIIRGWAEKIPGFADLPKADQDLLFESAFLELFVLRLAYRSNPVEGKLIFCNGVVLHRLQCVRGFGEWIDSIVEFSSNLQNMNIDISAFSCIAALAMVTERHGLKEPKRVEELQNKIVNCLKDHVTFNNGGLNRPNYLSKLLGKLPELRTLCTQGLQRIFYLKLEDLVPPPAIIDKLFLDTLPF

As for `C1CN(SSN2CCOCC2)CCO1`, the call in test [1], in test [2], in test [3], in test [4] and in test [5] was inactive.
For the compound `Cc1cc(C)c(C)c(O)c1`, the result in test [1], in test [6], in test [3], in test [4] and in test [5] was inactive.
`O=C1CCCCCN1SSN1CCCCCC1=O`: the call in test [6], in test [2], in test [7], in test [3], in test [4] and in test [5] was inactive.
In the case of `S=C(NC1CCCCC1)NC1CCCCC1`, the outcome in test [1], in test [2], in test [3], in test [4], in test [5] and in test [8] was inactive.
For the compound `CC=C1CC2C=CC1C2` (configuration not stated), the outcome in test [1], in test [6], in test [3], in test [4], in test [5] and in test [8] was inactive.
For the compound `Cc1ccc(OC(=O)CC(C)C)cc1`, the call in test [6], in test [2], in test [7], in test [3], in test [4] and in test [5] was inactive. The compound was classed as inactive in test [8].
In the case of `CN1C(=O)N(C)C(O)C1O` (configuration not stated), the compound was called inactive in test [1], in test [2], in test [5] and in test [8].
As for `CCN(CC#N)c1cccc(C)c1`, the outcome in test [6], in test [2], in test [7], in test [3], in test [4] and in test [5] was inactive. The outcome in test [8] was inactive.
`C=C[Si](OC(C)=O)(OC(C)=O)OC(C)=O`: the compound was classed as inactive in test [1], in test [6], in test [3], in test [5] and in test [8].
As to `OCCc1ccncc1`, the call in test [1], in test [2], in test [7] and in test [5] was inactive.
For the compound `CCOCC(=O)O`, the outcome in test [1], in test [5] and in test [8] was inactive.
Take `[Cl][In]([Cl])[Cl]`: the outcome in test [1], in test [2], in test [7], in test [4] and in test [8] was inactive.
As to `CCC(Cc1ccccc1)(C(=O)c1ccc(N2CCOCC2)cc1)N(C)C` (configuration not stated), the concentration at half-maximal activity (AC50) in test [1] is 23.3 µM (active); in test [6], 27.5 µM (active); in test [4], 41 µM (active); in test [8], 30.3 µM (active). In addition, the outcome in test [3] and in test [5] was inactive.
On to `COc1cc(C)ccc1C(C)C`, for which the call in test [1], in test [2], in test [7], in test [3], in test [4] and in test [8] was inactive.
Regarding `CCCCCCCC(C)=O`, the compound was called inactive in test [6], in test [2], in test [7], in test [3], in test [5] and in test [8].
Regarding `Cc1ccc(N/N=c2\c(=O)cc/c(=N/Nc3ccc(S(=O)(=O)O)cc3)c2=O)c(C)c1`, the compound was classed as inactive in test [1], in test [7], in test [3], in test [4] and in test [5].
As for `CCCNC(=O)NS(=O)(=O)c1ccc(Cl)cc1`, the compound was classed as inactive in test [1], in test [7], in test [3], in test [5] and in test [8].
Consider `CCC(C)C=O` (configuration not stated), for which the result in test [1], in test [4], in test [5] and in test [8] was inactive.
Turning to `C=CC(=O)OCCOC(=O)C=C`, the result in test [6], in test [2], in test [7], in test [3] and in test [5] was inactive.
On to `CC1=CC[C@H]2C[C@@H]1C2(C)C`, for which the compound was classed as inactive in test [1], in test [6], in test [3], in test [4], in test [5] and in test [8].
For the compound `CCCCCCCCCCC=CC#N`, the compound was called inactive in test [1], in test [3], in test [4], in test [5] and in test [8].
As for `O=c1n(CCO)c(=O)n(CCO)c(=O)n1CCO`, the compound was called inactive in test [1], in test [2], in test [3], in test [5] and in test [8].
For `COC(=O)/C=C/C(C)=C\C=C\C(C)=C\C=C\C=C(C)\C=C\C=C(C)\C=C\C(=O)O`, the result in test [6], in test [2], in test [7], in test [3], in test [4] and in test [5] was inactive. Moreover, in test [8], the compound was called inactive.
As to `CCCOCCOCCOCCO`, the outcome in test [1], in test [6], in test [5] and in test [8] was inactive.
Take `CC/C=C\CCOC(=O)CCCCC`: the result in test [1] and in test [8] was inactive.
On to `CC(C)COC(=O)C=Cc1ccccc1`, for which the outcome in test [1], in test [6], in test [7], in test [4], in test [5] and in test [8] was inactive.
As to `O=C(O)C(c1ccc(Cl)cc1)c1ccc(Cl)cc1`, the call in test [1], in test [2] and in test [8] was inactive.
Take `O=S(=O)(O)CC(O)CCl` (configuration not stated): the compound was classed as inactive in test [6], in test [2], in test [7], in test [3], in test [5] and in test [8].
Consider `CO[Si](OC)(OC)c1ccccc1`, for which the compound was classed as inactive in test [1], in test [2], in test [7], in test [3], in test [5] and in test [8].
Regarding `COC=O`, the compound was classed as inactive in test [1], in test [2], in test [7], in test [3] and in test [8].
As for `CC(=O)OCc1ccco1`, the call in test [1], in test [2], in test [3], in test [5] and in test [8] was inactive.
In the case of `CCCCCCC(O)CO` (configuration not stated), the result in test [1], in test [2], in test [7] and in test [4] was inactive.
With `C=CC(=O)NC(C)(C)CS(=O)(=O)O`, the compound was called inactive in test [1], in test [2], in test [3] and in test [8].
In the case of `O=CC1CC1`, the outcome in test [1], in test [3], in test [5] and in test [8] was inactive.
